# hcDAF-12 act: activates DAF-12 receptor from parasite H. contortus. HEK293 hcDAF-12 lit1-tk-luc reporter, luminescence; 0% DMSO, 100% Δ7-dafachronic acid. activation, % at 6.8 µM. hit rate 1.4% among 370,000;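 active = activation above the mean of all tested compounds plus 3 SD, cut at about 5.5% in these data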;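 also: 100% = response to 3 µM Δ7-dafachronic acid high control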
# DAX1 inh-1: DAX1 (NR0B1) inhibition, primary screen; HEK293T StAR-luciferase reporter, SF-1/DAX-1 repression relief; inhibition, % at 6.8 µM; hit rate 1.1% among 370,000; AID 652010;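 active = inhibition above the mean over all tested compounds plus 3 SD, cut at about 3.6% in these data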;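 also: 0% = DAX-1 cells with DMSO and 100% = cells lacking DAX-1 with DMSO; higher inhibition means more luminescence from relief of DAX-1 repression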
# hgDAF-12 ag: hgDAF-12 agonism, primary luciferase screen; HEK293 GAL4-hgDAF12 UAS-luciferase reporter, agonist luminescence; normalized to butyrate control; activation, % at 6.8 µM; hit rate 1.8% among 370,000; AID 687014;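 active = activation above a cutoff set at the mean of all screened compounds plus 3 SD, cut at about 10% in these data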;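 also: 0% = DMSO wells and 100% = sodium butyrate wells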
# ssDAF12 agonist: S. stercoralis DAF-12 activation, primary screen; hit rate 1% among 370,000; activation, % at 6.8 µM; AID 652126; HEK293 ssDAF-12/GRIP1 lit1-tk-luc reporter, luminescence; % of 3 µM dafachronic acid response;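 active = activation above the mean over all tested compounds plus 3 SD, cut at about 0.9% in these data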;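 also: 0% = DMSO-only wells and 100% = 3 µM delta7-dafachronic acid wells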
# DAX1 inh-2: NR0B1 (DAX1) inhibition. HEK293 Gal4-DAX1 luciferase reporter, luminescence. inhibition, % at 6.75 µM. hit rate 0.99% among 340,000. AID 504766;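 active = inhibition above the mean over all tested compounds plus 3 SD, cut at about 4.2% in these data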;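 also: 0% = DAX1-transfected cells with DMSO and 100% = empty-vector control cells with DMSO; inhibition shows as a rise in luminescence from relieved DAX1 repression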
# Target sequence (P51843 207-470 limits assumed): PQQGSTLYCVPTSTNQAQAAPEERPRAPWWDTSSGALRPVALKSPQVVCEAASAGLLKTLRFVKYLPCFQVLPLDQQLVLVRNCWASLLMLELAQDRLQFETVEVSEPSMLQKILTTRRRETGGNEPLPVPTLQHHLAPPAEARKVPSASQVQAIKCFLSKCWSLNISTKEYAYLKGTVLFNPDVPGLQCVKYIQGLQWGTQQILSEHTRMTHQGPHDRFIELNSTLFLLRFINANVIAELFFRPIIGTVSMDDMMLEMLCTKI
# DAX1 conf: confirmation of human DAX1 (NR0B1) inhibitors | shares compounds with DAX1 inh-1 | HEK293T StAR-promoter luciferase reporter, SF-1/DAX-1 repression | inhibition, % at 6.8 µM | hit rate 87% among 2,400;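 active = inhibition above the average of every tested compound plus 3 SD, cut at about 3.8% in these data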;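 also: 0% = DAX-1 cells with DMSO and 100% = no DAX-1 control cells with DMSO; active compounds raise luminescence by relieving repression of the StAR reporter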
# SF1 mutant ctr: counter-screen for DAX1 inhibitors: nonselective inhibitors with SF-1 AF2 mutant; shares compounds with DAX1 inh-1; HEK293 StAR-luciferase, luminescence; inhibition, % at 6.8 µM; hit rate 78% among 2,400;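 active = inhibition above the mean of all tested compounds plus 3 SD, cut at about 3% in these data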;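 also: 0% = DAX-1 transfected cells with DMSO and 100% = cells without DAX-1 with DMSO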
# * = called active by the depositor; . = no result given. Shown are actives, neighbours in structure and some others; about 4.1% of the full set was active somewhere.
SMILES,hcDAF-12 act,DAX1 inh-1,hgDAF-12 ag,ssDAF12 agonist,DAX1 inh-2,DAX1 conf,SF1 mutant ctr
CC(C)(C)c1ccc(C(=O)NC(=S)N2CCCCCC2)cc1,-1,-1,1,-1,0,.,.
Cc1ccc2c(c1)-c1nc3ccccc3cc1C2=NC1CCCCC1,13*,4.8*,19*,1.6*,4,4.0*,2
CCc1cccc2c(C(=O)CN3C(=O)NC4(CCc5ccccc54)C3=O)c[nH]c12 (stereo unspecified),-1,12*,-10,-2,-1,5.9*,-4
CC(=O)N1CCN(C(=O)c2oc3ccccc3c2C)CC1,2,5.3*,1,-1,1,3,3.7*
COc1cccc(C=Cc2nccc3ccccc23)c1OC,4,6.1*,11*,-1,0,3.8*,2
O=C(Nc1nc2ccc(F)cc2s1)C1=COCCO1,5,7.5*,3,0,-3,7.6*,3.1*
Cc1ccc2nc(NC(=O)COC(=O)c3cccnc3)sc2c1,4,5.6*,12*,-1,1,4.0*,3
O=C(CCc1ccc(S(=O)(=O)NC2CCCCC2)cc1)NCc1cccnc1,-2,0,-1,-1,3,.,.
CCCCCCOc1ccc(C(CC(=O)NC)C(=O)O)cc1 (stereo unspecified),0,1,-1,-1,-2,.,.
CCCN1C(=O)c2n[nH]c(C)c2C1c1ccc(Br)cc1 (stereo unspecified),1,0,-4,-1,.,.,.
Cc1ccc2oc(C(=O)NCCCN3CCOCC3)c(C)c2c1,5,6.6*,11*,0,3,8.9*,7.6*
Cc1cccc(C)c1NC(=S)/C(=C(\[O-])c1cccs1)[n+]1ccccc1,5.8*,-1,2,0,0,.,.
CCOC(=O)c1c(C)oc2ccc(O)c(CN(C)C)c12,-1,1,-2,-1,2,.,.
NC(=O)c1c[nH]c2ccccc12,4,0,-1,-1,1,.,.
Cc1csc(SCC(=O)c2cc(C)n(Cc3cccs3)c2C)n1,-3,-3,-9,-2,-4,.,.
Cc1nc(-c2nc(C(=O)NNS(C)(=O)=O)cs2)cs1,-1,0,-1,-2,-1,.,.
CCc1cccc2c(C(=O)CN3C(=O)NC4(CCCCCC4)C3=O)c[nH]c12,-1,13*,-8,-2,-1,10*,-5
N/C(=N\N=C\c1ccc2c(c1)OCO2)c1nonc1N,5.9*,6.2*,8,0,-2,18*,9.6*
COC(=O)[C@@]12CCCCC3=C1N(CCC3)C(=O)[C@H]2CC(=O)NCC12CC3CC(CC(C3)C1)C2,1,0,2,-1,.,.,.
C=CCN=C1NC(c2ccccc2C(F)(F)F)C(C(=O)OC)=C(C)N1Cc1cccc(C(F)(F)F)c1 (stereo unspecified),0,0,0,-2,.,.,.
CS(=O)(=O)N1CCCCC1c1cc(C(=O)Nc2ccccc2)no1 (stereo unspecified),2,6.7*,11*,-1,.,7.9*,7.0*
COC(=O)C1CN(Cc2cn(Cc3ccc(F)cc3)nn2)CCS(=O)(=O)N1Cc1ccc(F)cc1 (stereo unspecified),-1,-1,-1,-1,.,.,.
COc1cc2cnc(CCO[C@H]3CCCCO3)cc2cc1OC,-3,0,1,-1,1,.,.
COc1ccc(C(CNC(=O)c2oc3ccc(OC)cc3c2C)N2CCCC2)cc1 (stereo unspecified),0,5.0*,2,-1,0,6.1*,4.2*
O=C(O)CCSc1nc2ccccc2n1-c1ccccc1,6.0*,1,0,-1,0,.,.
O=C(c1cccs1)N1CCN(C(=O)c2cn(-c3ccccc3)nc2-c2ccccc2)CC1,1,7.7*,7,0,1,5.8*,3.4*
O=C(COc1ccc(F)cc1)Nc1nccs1,5,7.5*,12*,1,2,11*,6.3*
COC(=O)c1cccc(OC[C@@H](O)CN2CCC(C(O)(c3ccccc3)c3ccccc3)CC2)c1,-3,-1,-2,-1,.,.,.
COCc1cc(N2CCNC[C@H]2C)ccc1N1CCN(Cc2ccccc2)[C@@H](C)C1,-1,0,-4,-1,.,.,.
COc1ccc2oc(C(=O)N3CCc4ccccc43)c(C)c2c1,4,11*,7,1,-2,15*,5.3*

# Screening data (PubChem BioAssay)
